From the supplement of paper PMC13380429

test system: Vero E6 infected with SARS-CoV-2; assay: SARS-CoV-2 infection rate relative to infected DMSO; higher = more infection, active = 60 or less; conditions: 24 h

| SMILES | SARS-CoV-2 infection rate |
| --- | --- |
| C[C@@H]1CN(Cc2ccc(F)cc2)[C@@H](C)CN1C(=O)c1cc2c(C(=O)C(=O)N(C)C)cn(C)c2cc1Cl [talmapimod] (10 µM) | 88.5% (inactive) |
| CCC1(c2ccccc2)C(=O)N(COC)C(=O)N(COC)C1=O [eterobarb] (10 µM) | 106% (inactive) |
| CCOc1ccc(-c2ccc(Cn3c(CC(C)(C)C(=O)O)c(SC(C)(C)C)c4cc(OCc5ccc(C)cn5)ccc43)cc2)cn1 (0.833333 µM) | 118% (inactive) |
| C/C(O)=C(\C#N)C(=O)Nc1ccc(C(F)(F)F)cc1 [teriflunomide] (10 µM) | 108% (inactive) |
| CC(C)(O)c1ccccc1CC[C@@H](SCC1(CC(=O)O)CC1)c1cccc(/C=C/c2ccc3ccc(Cl)cc3n2)c1 [montelukast] (10 µM) | 92.5% (inactive) |
| O=C1CC2(CCCC2)CC(=O)N1CCCCNC[C@H]1COc2ccccc2O1 (racemic) (10 µM) | 108% (inactive) |
| CCCCCCCCCCCCCCCCCC(=O)OCC(O)CO (centres undefined) [monostearin] (10 µM) | 108% (inactive) |
| NC(=O)c1ccc(-c2nc(-c3ccccn3)c(-c3ccc4c(c3)OCO4)[nH]2)cc1 (10 µM) | 109% (inactive) |
| COc1ccc(S(=O)(=O)N2CCC[C@H]2C(=O)Nc2cc(C)cc(C)c2)cc1 (10 µM) | 113% (inactive) |
| O=C(CCCCCCCC(=O)NCCO)NCCO [adelmidrol] (10 µM) | 105% (inactive) |
| Clc1ccc(C2(c3ccc(-c4cn[nH]c4)cc3)CCNCC2)cc1 (0.833333 µM) | 112% (inactive) |
| NC(=O)CN1Cc2ccccc2OC1=O [caroxazone] (10 µM) | 100% (inactive) |
| Cc1cc(C)c(CNC(=O)c2cc(-c3ccc(N4CCN(C)CC4)nc3)cc3c2c(C)cn3C(C)C)c(=O)[nH]1 (10 µM) | 98% (inactive) |
| Cc1nc(N)sc1-c1ccnc(Nc2ccc(N3CCOCC3)cc2)n1 (0.833333 µM) | 93% (inactive) |
| CCC[C@H](N[C@@H](C)C(=O)N1[C@H](C(=O)O)C[C@@H]2CCCC[C@@H]21)C(=O)OCC [perindopril] (10 µM) | 95% (inactive) |
| N=C(N)NC(=O)c1cnn(-c2cccc3ncccc23)c1C1CC1 [zoniporide] (10 µM) | 115% (inactive) |
| COc1cc(C(=O)NCc2ccc(OCCN(C)C)cc2)cc(OC)c1OC [trimethobenzamide] (10 µM) | 110% (inactive) |
| Cc1[nH]cnc1-c1ccc(Cl)cc1 [lofemizole] (10 µM) | 102% (inactive) |
| CC(C)(c1ccc(O)cc1)c1ccc(O)cc1 [bisphenol-A] (10 µM) | 106% (inactive) |
| CCOc1ccc2nc3cc(N)ccc3c(N)c2c1 [ethacridine-lactate-monohydrate] (10 µM) | 95.5% (inactive) |
| CC(OC(=O)OC1CCCCC1)OC(=O)C1=C(CSc2nnnn2CCN(C)C)CS[C@@H]2[C@H](NC(=O)Cc3csc(N)n3)C(=O)N12 (some centres undefined) [cefotiam-cilexetil] (10 µM) | 109% (inactive) |
| O=C(Nc1cccc2cccnc12)c1ccc(N2C(=O)[C@@H]3[C@H](C2=O)[C@H]2C=C[C@@H]3C2)cc1 (10 µM) | 102% (inactive) |
| COc1cc(Cc2cnc(N)nc2N)cc(OC)c1OC [trimethoprim] (10 µM) | 98.5% (inactive) |
| NC(=O)c1ncn([C@@H]2O[C@H](CO)[C@@H](O)[C@H]2O)c1O [mizoribine] (10 µM) | 112% (inactive) |
